# Screens (PubChem)
# MEKK2mut PB1 HTS: signal of MEK5 binding to mutant human MEKK2 PB1 domain. percent response, % at 10 µM. AID 1530. hit rate 0.35% among 290,000. bead flow cytometry, Alexa488-MEK5 binding to MEKK2 mutant; in the data active = percent response above about 24%, passing the limit was not always enough
# MEKK3 PB1 HTS: MEKK3-MEK5 PB1 interaction, increase or decrease; bead-based flow cytometry, Alexa488-MEK5 binding to MEKK3; actives lie on both sides; 0 = blocked by unlabeled MEK5, 100 = vehicle; binding response (% of control), % at 10 µM; hit rate 1.4% among 290,000;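 active = binding response more than 3 SD above or below the average of its plate-row segment, actives on both sides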;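 also: Alexa488 bead fluorescence after subtracting the streptavidin-only scavenger bead signal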
# SKN-1 block: inhibitors of C. elegans SKN-1. C. elegans VP596 Pgst-4::GFP/RFP ratio, acrylamide-induced, 24 h. inhibition, % at 21.8 µM. hit rate 0.49% among 360,000. AID 624304;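 active = interference check ratio from 0.5 to 1.5 plus GFP to RFP signal ratio inhibition reaching or exceeding a fixed threshold, cut at about 30% in these data, passing the limit was not always enough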
# CendR NRP1 mod: modulators of CendR peptide binding to human neuropilin-1; O14786; FAM-RPARPAR peptide binding to NRP-1, fluorescence polarization; inhibition, % at 25 µM; hit rate 0.85% among 360,000;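 active = inhibition or corrected inhibition above about 18%, plus a signal ratio from 0.5 to 1.5, limit read from the data, passing the limit was not always enough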
# Target sequence (O14786 whole entry, looked up): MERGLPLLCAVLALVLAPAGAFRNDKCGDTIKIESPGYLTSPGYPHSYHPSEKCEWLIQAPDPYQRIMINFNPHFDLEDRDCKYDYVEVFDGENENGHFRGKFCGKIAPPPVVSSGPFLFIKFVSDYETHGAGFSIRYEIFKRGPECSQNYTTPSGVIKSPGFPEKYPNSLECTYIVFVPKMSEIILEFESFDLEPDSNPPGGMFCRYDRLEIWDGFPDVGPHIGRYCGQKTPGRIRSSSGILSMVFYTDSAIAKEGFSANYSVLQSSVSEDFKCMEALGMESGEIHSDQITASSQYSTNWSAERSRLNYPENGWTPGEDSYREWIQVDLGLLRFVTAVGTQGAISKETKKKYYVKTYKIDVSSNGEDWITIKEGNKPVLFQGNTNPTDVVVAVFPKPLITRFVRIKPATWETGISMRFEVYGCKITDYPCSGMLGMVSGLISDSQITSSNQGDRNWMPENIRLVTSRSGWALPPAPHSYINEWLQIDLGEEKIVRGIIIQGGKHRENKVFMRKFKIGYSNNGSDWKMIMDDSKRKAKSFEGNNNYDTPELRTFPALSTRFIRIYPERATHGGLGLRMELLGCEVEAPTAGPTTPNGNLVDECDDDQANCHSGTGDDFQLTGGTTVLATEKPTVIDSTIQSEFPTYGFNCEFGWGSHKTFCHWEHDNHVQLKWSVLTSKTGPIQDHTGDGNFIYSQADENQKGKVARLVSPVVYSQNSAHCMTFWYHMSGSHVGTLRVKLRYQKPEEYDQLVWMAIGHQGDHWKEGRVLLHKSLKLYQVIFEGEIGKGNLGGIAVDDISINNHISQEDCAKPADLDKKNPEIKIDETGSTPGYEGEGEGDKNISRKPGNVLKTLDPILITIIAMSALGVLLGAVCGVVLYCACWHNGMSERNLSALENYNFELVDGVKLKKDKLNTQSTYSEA
# MEKK2 WT-MEK5: raises or lowers MEK5 binding to wildtype human MEKK2 PB1 domain | Q9Y2U5 | binding response (% of control), % at 10 µM | hit rate 1.1% among 290,000 | bead flow cytometry, Alexa488-MEK5 binding to MEKK2 WT; actives lie on both sides; in the data active = binding response below about 67% or above about 130%
# Hits are given with their value; – = inactive; · = no result shown; [ ] = dose if it differs, or a comment. An excerpt weighted towards active compounds, which were near 3.2% of everything screened.
SMILES,MEKK2mut PB1 HTS,MEKK3 PB1 HTS,SKN-1 block,CendR NRP1 mod,MEKK2 WT-MEK5
COCCNC(=O)CN1CCCCCC1,–,–,–,25.9,–
O=C(C[n+]1ccccc1)N/N=C/c1ccccc1[N+](=O)[O-],–,–,–,–,–
C=C1C(=O)C23C(O)C1CCC2C12COC3(O)C(O)C1C(C)(C)CCC2O (stereo not drawn),·,·,–,–,·
CCCNC(=O)c1cc(C)no1,–,–,–,25.3,–
C=C1CCN(C(CC(C)C)C(=O)OC)S(=O)(=O)c2ccccc21 (stereo not drawn),–,–,–,–,–
COc1cccc(C(=O)NCCS(=O)(=O)N2CCN(c3ccccc3)CC2)c1OC,·,·,–,25,·
C#CCOCCOCCOCCNc1nc(N2CCN(C(=O)[C@H](Cc3cc4ccccc4[nH]3)n3cc([C@@H](N)Cc4ccc(O)cc4)nn3)CC2)nc(N2CCN(C(=O)[C@H](Cc3cc4ccccc4[nH]3)n3cc([C@@H](N)CC(C)C)nn3)CC2)n1,54.0,–,·,·,201.0
C#CCOCC1CNC(=S)O1 (stereo not drawn),·,·,–,–,·
CC(C)(C)c1cc(CCC(=O)N2CCC2)cc(C(C)(C)C)c1O,25,–,–,–,–
CC(NC(=O)c1ccc(F)cc1)C(c1cccs1)N1CCN(C)CC1 (stereo not drawn),–,–,–,–,–
CC(C)[C@H](NC(=O)c1c(F)cccc1F)C(=O)OCC(=O)NNC(=O)c1ccccc1,·,·,–,21,·
Cc1c(N2C(=O)/C(=C\c3ccc(N(C)C)cc3)N(C)C2=S)c(=O)n(-c2ccccc2)n1C,–,–,63.9,–,–
Brc1ccc(N/N=C(/N=Nc2nn[nH]n2)c2ccccc2)cc1,–,–,–,42,–
COc1ccc(/C=C2\Sc3ccc(C(=O)NC4CC4)cc3N(C)C2=O)cc1OC,–,–,–,–,–
CCOc1cc(N2CCOCC2)c(OCC)cc1NC(=O)c1ccc(OC)cc1,–,–,–,–,–
CCn1c(=NC(=O)CSCC(=O)Nc2nccs2)sc2ccccc21,–,–,–,32,–
O=[N+]([O-])c1ccc(-c2nc3ccc([N+](=O)[O-])cc3[nH]2)cc1,–,–,–,36,–
Clc1ccc2nc(-c3ccccc3)c(Cc3ccsc3)n2c1,·,·,–,–,·
C(=N\N=C\c1cccs1)/c1cccs1,–,–,73.7,–,–
Cc1cccc(C)c1NC(=O)C(c1ccc(C#N)cc1)n1c(=O)c(-c2ccco2)nc2ccccc21 (stereo not drawn),·,·,–,–,·
CN1C(=O)/C(=C\c2ccccc2F)Sc2ccc(C(=O)NC3CCN(Cc4ccccc4)CC3)cc21,–,–,–,–,168.0
Cc1cc(=O)oc2cc(O[C@@H]3O[C@H](CO)[C@@H](O)[C@H](O)[C@H]3O)ccc12,–,–,–,–,–
COCc1nnc(NC(=O)c2c(-c3c(Cl)cccc3Cl)noc2C)s1,–,–,–,20,–
COc1cccc(C(NC(C)=O)c2nc(-c3ccncc3)cs2)c1 (stereo not drawn),·,·,–,–,·
O=C(COC(=O)Cc1ccc(Cl)cc1)Nc1cc(S(=O)(=O)N2CCOCC2)ccc1N1CCCC1,–,–,–,44.4,–
SMILES,MEKK2mut PB1 HTS,MEKK3 PB1 HTS,SKN-1 block,CendR NRP1 mod,MEKK2 WT-MEK5
NC(=S)N=Nc1c(O)cc(O)c2[nH]c(=O)ccc12,·,·,–,42,·
CC(=O)N=C1SC2CS(=O)(=O)CC2N1c1cccc(Cl)c1Cl (stereo not drawn),–,–,40,–,–
O=C1C=C(OCCF)CC(c2cccc([N+](=O)[O-])c2)O1 (stereo not drawn),·,·,–,–,·
COc1ccccc1C1C(C(=O)NCc2ccccc2)=C(C)Nc2ncnn21 (stereo not drawn),–,–,47.2,–,–
FCCCOc1ccc(-c2nccc(-c3ccccn3)n2)cc1,–,–,66,21,–
CC(SC1=NCCN1S(=O)(=O)c1ccccc1)c1ccccc1 (stereo not drawn),–,–,–,–,–
Cc1ccc(C(=O)NCC(=O)NCCCc2ccccc2)cc1,–,–,–,–,–
O=C1c2oc3ccccc3c(=O)c2C(c2cccnc2)N1CCCN1CCOCC1 (stereo not drawn),–,–,–,36,–
O=C(CN1CCN(S(=O)(=O)c2ccc(Br)cc2)CC1)Nc1ccc(F)cc1,–,–,–,–,–
COc1ccc(S(=O)(=O)N2CCCCC2c2cc(C(=O)N3CCOCC3)no2)cc1 (stereo not drawn),·,·,–,–,·
CC(=O)c1cccc(NC(=O)CSc2nc3ccccc3c(=O)n2CCCN2CCOCC2)c1,·,·,–,–,·
Nc1cc(=O)[nH]c(SCC(=O)Nc2ccc(S(=O)(=O)N3CCCCC3)cc2)n1,–,–,–,–,–
COc1ccc(-c2noc(CN(C)C(=O)CCCN3C(=O)[C@H]4CC=CC[C@H]4C3=O)n2)cc1,·,·,–,–,·
COc1ccccc1NS(=O)(=O)c1cc(NC(C)=O)ccc1N1CCCCC1,–,–,–,–,–
Cc1cc(NC(=O)COC(=O)c2ccc(NS(=O)(=O)c3ccc(C)c(C)c3)cc2)no1,–,–,–,–,–
O=C(Cc1ccccc1)NCCc1cccc(Cl)c1,–,–,–,25.7,–
O=C(C1CCN(S(=O)(=O)c2c(Cl)cccc2Cl)CC1)N1CCCCCCC1,·,·,–,–,·
COc1ccc(C)cc1NC(=O)c1sc2ncn(CC(=O)N3CCCCC3)c(=O)c2c1C,–,–,–,–,–
COc1ccc(-c2c(-c3ccccc3OC)oc3ccccc23)cn1,·,·,–,27,·
CC(=O)CSc1nc2ccccc2s1,–,–,34.2,–,–
O=C(CSc1ncnc2c1nnn2Cc1ccccc1)NC1CCCCC1,–,–,–,–,–
O=C(O)c1ccc(CSC2CCCCC2)cc1,–,–,–,22,–
O=C(CN1CCN(S(=O)(=O)c2ccc(Br)cc2)CC1)Nc1ccc2c(c1)OCO2,–,–,35,–,–
CCc1ccc(NS(=O)(=O)c2c(C(=O)N3CCOCC3)c(C)n(C)c2C)cc1,–,–,–,–,–
N/C(=N\OC(=O)c1ccc(Cl)cc1)c1cccnc1,·,·,29,–,·
SMILES,MEKK2mut PB1 HTS,MEKK3 PB1 HTS,SKN-1 block,CendR NRP1 mod,MEKK2 WT-MEK5
CCC(c1nnnn1CCOC)N1CCN(C(=O)c2ccco2)CC1 (stereo not drawn),–,–,–,–,–
CN(C)c1ccc(C(=O)OCC(=O)Nc2ccc(S(N)(=O)=O)cc2)cc1,–,–,–,39.4,–
O=C1c2ccccc2C(=O)c2c(NCCCN(CCO)CCO)cccc21,–,–,41,–,–
Cc1ccc(NCC(=O)c2ccccc2)cc1Cl,–,–,–,–,–
COc1cc(OC)cc(C(=O)Nc2nc(-c3ccccc3)c(-c3ccccc3)o2)c1,–,154.0,–,–,–
CC[n+]1c(/C=C/Nc2ccccc2)sc2ccccc21,–,–,39.2,–,–
N#Cc1ccccc1NC(=O)Nc1cccc(Cl)c1,–,–,41,–,–
CCCCC[C@@H]1[C@H]2[C@H]3C(=O)N(c4ccccc4)C(=O)[C@H]3CC(=O)[C@H]2[C@H](c2ccccc2)N1S(=O)(=O)c1ccc(C)cc1,·,·,–,–,·
COc1ccc(CC(=O)Nc2ccc(N3CCCC3)c(C)c2)cc1,–,–,–,–,33[inhibitor]
C[C@H](CO)N1C[C@H](C)[C@@H](CN(C)S(C)(=O)=O)Oc2ccc(NC(=O)NC3CCCCC3)cc2C1=O,·,·,–,31,·
